FLuc counter = qHTS profiling assay for firefly luciferase inhibitor/activator using purifed enzyme and Km concentrations of substrates (counterscreen for miR-21 project). 360,000 tested, 6.9% active. AID 588342, 2011. purified FLuc, Km substrates, luminescence inhibition. Potency, µM (highest dose often 57.5 µM), without a hit: at the top dose activity change, negative = inhibition, hits mostly inhibitors;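 note: plate controls were vehicle for no effect and reference inhibitor for full effect; nearly all actives have a fitted effect of over 55% in size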
Target sequence (P08659 whole entry, looked up): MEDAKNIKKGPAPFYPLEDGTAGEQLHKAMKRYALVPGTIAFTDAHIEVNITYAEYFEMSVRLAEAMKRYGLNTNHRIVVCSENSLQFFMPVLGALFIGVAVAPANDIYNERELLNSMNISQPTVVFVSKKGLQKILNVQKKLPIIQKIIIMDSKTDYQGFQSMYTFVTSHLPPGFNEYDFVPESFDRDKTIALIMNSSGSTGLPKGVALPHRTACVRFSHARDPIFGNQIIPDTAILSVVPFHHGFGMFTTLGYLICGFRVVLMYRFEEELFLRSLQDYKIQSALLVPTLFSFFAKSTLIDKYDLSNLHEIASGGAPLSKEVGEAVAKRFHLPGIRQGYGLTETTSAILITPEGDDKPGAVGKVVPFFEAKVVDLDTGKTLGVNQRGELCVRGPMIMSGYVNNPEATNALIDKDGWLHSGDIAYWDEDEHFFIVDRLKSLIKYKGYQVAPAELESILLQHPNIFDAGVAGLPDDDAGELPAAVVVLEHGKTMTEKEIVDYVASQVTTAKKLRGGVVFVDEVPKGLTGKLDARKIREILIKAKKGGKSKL
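Biochemical qHTS of compounds, final roughly 60 µM downward over six points, against 10 nM purified firefly luciferase using Km concentrations of substrates (10 uM D-luciferin, 10 uM ATP) in Tris acetate pH 7.5 buffer; luminescence output.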
ELG1 DNA repair = qHTS screen for small molecules that inhibit ELG1-dependent DNA repair in human embryonic kidney (HEK293T) cells expressing luciferase-tagged ELG1. AID 504467, 2011. 330,000 tested, 2.3% active. HEK293T ELG1-luciferase reporter, luminescence, 16 h; DNA damage induced by 5-fluorouridine. Potency, µM (highest dose often 46.1 µM), inactives show top-dose activity change, negative = inhibition, hits mostly inhibitors; note: % is set by controls: 0 for no effect and ±100 for the full control effect; nearly all actives have a fitted effect of over 55% in size
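Cells (2,000 per well) received 5-fluorouridine plus test compound or DMSO and were incubated 16 hr at 37 °C, 5% CO2. Luciferase activity was read by luminescence 30 min after ONE-Glo addition; signal suppression marked inhibition of damage-induced ELG1 function.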
NPC1 prom act = qHTS Assay for NPC1 Promoter Activators; Huh7 NPC1 promoter luciferase reporter, 24 h; Potency, µM (series often up to 9.22 µM), for inactives: top-dose activation, most hits filed as activators; 320,000 tested, 2.4% active; AID 485313, 2010; note: % of control where 0% means no effect; nearly all actives have a fitted effect of over 60% in size
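Huh7 reporter cells (NPC1 promoter driving luciferase) are dosed with compound for 24 h at 37 °C, 5% CO2; luciferase detection reagent is then added and luminescence measured after 10 min at ambient temperature.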
Rab9 promoter act = qHTS Assay for Rab9 Promoter Activators; Huh7 Rab9 promoter-luciferase reporter, luminescence, 24 h; Potency, µM (doses to about 9.22 µM), without a hit: at the top dose activation, negative = inhibition, most hits filed as activators; 320,000 tested, 2.8% active; AID 485297, 2010; note: % of control where 0% means no effect; nearly all actives have a fitted effect of over 60% in size
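Steps: seed 1500 Huh7 Rab9-luc cells per well, rest 2 h at 37 °C; add compound in DMSO; incubate 24 h; add luciferase reagent, 10 min ambient; read luminescence.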
ELG1 genotox = qHTS screen for small molecules that induce genotoxicity in human embryonic kidney (HEK293T) cells expressing luciferase-tagged ELG1; HEK293T ELG1-luciferase reporter, luminescence, 16 h; Potency, µM (series often up to 46 µM), for the others: top-dose activity change, positive = activation, actives largely listed as activators; 330,000 tested, 1.3% active; note: % of control where 0% means no effect; nearly all actives have a fitted effect of over 60% in size
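After overnight (16 hr) compound treatment at 37 °C, ELG1-luciferase HEK293T cells were lysed with ONE-Glo; luminescence quantified 30 min later at room temperature.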
SMN2 splice up = qHTS Assay for Enhancers of SMN2 Splice Variant Expression; HEK293 SMN2-luciferase splicing reporter, luminescence, 30-36 h; Potency, µM (top dose mostly 46.1 µM), inactives show at the highest dose activity change, positive = activation, hits mostly activators; 210,000 tested, 2.8% active; note: % of control where 0% means no effect; nearly all actives have a fitted effect of over 55% in size
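HEK293 cells carry an SMN2 minigene-luciferase reporter in which exon 7 inclusion puts luciferase in frame. Cells were seeded at 2000 cells/well, attached for 10-12 hours, then exposed to compounds for 30-36 hours at 37C before ONE-Glo luminescence.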
Active calls of the source: *; ? = inconclusive; / = no result shown; [ ] = remark or other dose. Most compounds without a hit are left out; they make up all but 9.4% or so of the library. Calls come from the whole dose curve; as a rule, active = well fitted curve in the direction sought with a large enough effect; inconclusive = small, poorly fitted or top-dose-only effect, or another doubt; inactive = no such curve, though single readings can be large; an effect the other way counts as inactive or inconclusive. Potency is the fitted concentration of half-maximal effect.

SMILES | FLuc counter | ELG1 DNA repair | NPC1 prom act | Rab9 promoter act | ELG1 genotox | SMN2 splice up
CC(C)c1cc(/C=C(\C#N)C(=O)NCCCc2ccccc2)cc(C(C)C)c1O | / | / | / | / | / | -57.9%
CCc1ccc2nc(N3CCC(C(=O)NCCC(C)C)CC3)sc2c1 | 1.9µM* | / | / | / | / | -7.0%
O=C(Nc1ccc2[nH]ncc2c1)c1ccc(F)cc1 | 8.49µM* | ? | 2.82µM* | 2.24µM* | ? | /
Cc1nc(-n2nc(C)c(CCC(C)C)c2C)sc1C(=O)Nc1ccc(Br)cc1 | -2.4% | / | / | / | / | /
COc1cccc(COC(=O)c2ccc3c(c2)NC(=O)C(C)S3)c1OC (stereo not drawn) | 5.6% | ? | -5.3% | -5.0% | 0.3% | /
Cc1cc(C)cc(NC(=O)Cn2c3ncccc3c(=O)n2-c2ccc(C)c(C)c2)c1 | 1.6% | / | / | / | / | /
Cc1ccc(Cl)cc1NC(=O)C(=O)NCC(c1cccnc1)N1CCc2ccccc21 (stereo not drawn) | -13.5% | / | / | / | / | /
Cc1onc(-c2ccccc2)c1-c1nnc(-c2ccccc2C(F)(F)F)o1 | -3.2% | ? | -1.6% | -0.8% | -8.8% | /
Cc1ccc(NC(=O)N2CCOCC2)c(C)c1 | 0.0% | 7.4% | 0.9% | ? | -1.7% | -4.4%
COc1ccc(/C(C)=N/Nc2nc3ccccc3nc2C)cc1 | 2.69µM* | ? | 4.0% | 5.6% | 7.4% | /
Cc1nn(-c2ccc(N3CCCCC3)nn2)c(C)c1CCC(=O)Nc1ccc(F)cc1 | 13.5µM* | 2.2% | ? | ? | 5.5% | /
CCOc1ccc(C(=O)NCCn2cc(SCC(=O)NCCc3ccc(OC)c(OC)c3)c3ccccc32)cc1 | ? | / | / | / | / | 0.5%
CCc1nnc(NC(=O)[C@@H](NC(=O)c2cc(OC)cc(OC)c2)C(C)C)s1 | -5.0% | -4.6% | -5.8% | -0.7% | 0.0% | -0.5%
CCOC(=O)c1sc2nc(N3CCOCC3)c3c(c2c1N)CC(C(C)C)OC3 (stereo not drawn) | -2.1% | ? | -7.3% | 2.0% | 6.6% | /
Cc1nc(SCc2nc3ccc(C(=O)c4ccccc4)cc3[nH]2)c2oc3ccccc3c2n1 | / | 4.61µM* | / | / | 2.6% | /
O=C(N/N=C/c1ccc[nH]1)c1sc2ccccc2c1Cl | 7.57µM* | ? | -8.4% | -7.8% | 17.3% | -23.7%
Cc1cc2nc(-c3cccc(NC(=O)c4cccc5ccccc45)c3)oc2cc1C | 2.13µM* | / | / | / | / | 6.7%
Cc1ccc(C)c(NC(=O)CN2C(=O)c3cccnc3Oc3ccc(C)cc32)c1 | -7.3% | / | / | / | / | /
CCOC(=O)c1[nH]cnc1C(=O)Nc1cccc(N)n1 | -2.0% | 9.2µM* | 4.2% | -1.0% | -5.9% | 15.8%
COc1cccc(C(=O)CC2(O)C(=O)Nc3ccc(Cl)cc32)c1 (stereo not drawn) | 2.7% | / | / | / | / | -14.3%
CCS(=O)(=O)C1=NN2C(=N)/C(=C\c3ccc(OC(=O)c4ccco4)c(Br)c3)C(=O)N=C2S1 | 15.1µM* | 19.8% | -3.8% | -2.4% | 2.4%[9.26 µM] | /
COc1ccc(-c2cc(=O)n3[nH]cnc3n2)cc1 | 15.1µM* | / | / | / | / | /
CC(C)c1ccc(Nc2nnc(SC3CCOC3=O)s2)cc1 (stereo not drawn) | 7.57µM* | ? | -0.4% | 0.1% | -0.8% | 5.5%
O=C(CN1C(=O)COc2ccc(S(=O)(=O)Nc3ccccc3)cc21)Nc1cccc(Cl)c1 | -4.1% | / | / | / | / | /
COC(=O)c1sccc1N/N=C/c1ccc(OC)c(OC)c1OC | 15.1µM* | ? | ? | ? | ? | 14.1µM*
SMILES | FLuc counter | ELG1 DNA repair | NPC1 prom act | Rab9 promoter act | ELG1 genotox | SMN2 splice up
CC#CCCCC(=O)Nc1cccc(C(=O)O)c1 | 23.9µM* | ? | ? | 3.16µM* | 12.0% | ?
Cc1ccc(O)c(C=Nc2cc(C)ccc2O)c1 | -6.8% | 1.1% | -0.4% | 0.3% | -0.1% | 16.7%
Cc1nc(NCCc2ccccc2)sc1C(=O)O | 16.9µM* | ? | ? | 29.1% | 13.4% | /
O=C(Nc1ccc(Cl)cc1)C(Cl)C(=O)c1ccccc1 (stereo not drawn) | 15.1µM* | ? | 2.4% | 16.9% | ? | /
CCCn1c(=O)c2ccccc2n2c(SCc3nc4ccccc4s3)nnc12 | 10.7µM* | ? | 3.4% | ? | ? | ?
Cc1ccc(Nc2nc(CSc3nnc(-c4ccc(F)cc4)n3C)cs2)cc1 | 1.35µM* | ? | ? | ? | 15.7% | 10µM*
CCn1c(=NC(=O)c2ccc3c(c2)OCCO3)sc2c(C)ccc(OC)c21 | 1.9µM* | / | / | / | / | /
COc1cccc(CN(Cc2ccco2)S(=O)(=O)c2ccc(S(=O)(=O)NCc3ccccc3)cc2)c1OC | 8.9% | 11.6µM* | -4.8% | -3.1% | -2.6% | -24.8%
Cc1cc(C)cc(NC(=O)C2CCCN(c3nnc(C)c4c(C)n(-c5ccccc5)nc34)C2)c1 (stereo not drawn) | -2.1% | / | / | / | / | /
Cc1cccc(NC(=S)NC(=O)c2ccc(-c3ccccc3)cc2)n1 | 10.7µM* | ? | 2.82µM* | 2.24µM* | ? | /
Cc1nn2cc(-c3ncc(C(F)(F)F)cc3Cl)cnc2c1Br | 1.51µM* | ? | 0.398µM* | 0.316µM* | ? | /
Cc1ccc(-n2ncc3c(NC(C)c4ccccc4)ncnc32)cc1 (stereo not drawn) | 6.01µM* | / | / | / | / | /
CC(C)(C)OC(=O)C[C@H]1C/C=C\C[C@@H](CC(=O)N(CCO)Cc2ccccc2)C(=O)N2CCC[C@H]2COC1=O | / | 23.1µM* | / | / | -6.3% | /
Clc1ccc(-c2nnc(SCc3ccon3)o2)c(Cl)c1 | 1.2µM* | ? | 0.355µM* | 0.501µM* | 1.16µM* | 2.82µM*
Cc1nc(NCc2ccccc2)c2nc(-c3ccccc3)n(CCN(C)C)c2n1 | / | / | / | / | / | -9.0%
COc1ccc(-c2cn[nH]c2-c2ccc(OCc3ccc(F)cc3)cc2O)cc1OC | -6.2% | ? | -4.5% | -7.1% | 4.2% | /
COc1cc(/C=C(\C#N)c2nc(-c3cc4ccccc4oc3=O)cs2)ccc1O | 0.1% | ? | -0.4% | -7.4% | 4.5% | -17.4%
Cc1cccc(CSc2nnc(-c3ccco3)n2C)c1 | -18.4% | ? | 28.3% | 0.5% | 12.3% | -2.9%
CN(C)c1ccc(N=Nc2ccccc2C(=O)OCC(=O)N(C)C2CCCCC2)cc1 | 1.07µM* | -16.9% | 25.6% | ? | 0.1% | ?
COc1cc(/C=N\NC(=O)c2ccc(-c3ccccc3)cc2)cc(OC)c1O | 9.53µM* | -13.0% | 4.1% | 21.1% | 3.8% | /
COc1cc2c(cc1OC)C(/C=C/c1ccc(OC)c(OC)c1OC)=NCC2 | / | / | / | / | / | -6.6%

Screening results: PubChem, National Center for Advancing Translational Sciences (NCATS)
